# Source: ChEMBL document CHEMBL3988442, “University of Dundee, Small-Polar-MMV Screening Library” (2021)
# Hit rate of the full screen: of about 48,000 compounds, about 13,000 (27%) showed an effect of 50% or more. This is one part of the list.
# Test system: Wolbachia pipientis
# Assay: Anti-Wolbachia Cell-Based Screen
# Type: functional
# Parameters: scale not given: in the data most compounds retested in dose-response had high values
# Details: 5 µM
row,SMILES,Percent Effect [%]
1,Cc1c(C(=O)N(C)CC(F)(F)F)nnn1-c1ccccc1Cl,-1.465
2,Cl.O[C@@H]1CN(Cc2ccc(F)cc2)CC[C@H]1NCc1ccccn1,97.86
3,Cc1noc(NS(=O)(=O)c2ccc(Cl)s2)c1C,-16.85
4,COCC1CN(C(=O)C2=CCCCC2)Cc2cnn(CC3CC3)c21 (stereo not drawn),3.854
5,COCCN(Cc1ccsc1)C(=O)c1c(C)cc(C)[nH]c1=O,-10.51
6,Cc1ccc(N(C)CC(O)COCc2ccccc2F)c(C)c1 (stereo not drawn),0.5576
7,COc1cccc(CNc2cnn(CC(F)F)c2)c1,110.9
8,O=C(c1ccccn1)C1CCCN(c2nccc(CCC(F)(F)F)n2)C1 (stereo not drawn),2e-14
9,COCCOC(=O)N1CCC(c2nccn2CC2CC2)CC1,0.7863
10,CC1CN(C(=O)c2ccn(-c3cccc(Cl)c3)n2)CCO1 (stereo not drawn),3.639
11,Cn1cc(C2=NOC(C(=O)NC3(c4cccc(F)c4)CCCC3)C2)cn1 (stereo not drawn),105.1
12,Cc1cnn(Cc2ccc(NC(=O)N[C@@H]3C=C[C@H](CO)C3)cc2)c1,-14.53
13,COCCN1C[C@@H]2CN(Cc3cccc(F)c3)CCC[C@]2(C(=O)O)C1.O=C(O)C(F)(F)F.O=C(O)C(F)(F)F,4.566
14,Fc1cnc(N2CCOCC3(CCCN(c4cnccn4)C3)C2)nc1 (stereo not drawn),-10.42
15,Cc1ncoc1C(=O)N1CC[C@@H](O)[C@@H](O)[C@H](N2CCC(F)(F)CC2)C1,142
16,Cn1cc(N2C(=O)CC[C@@H]3[C@H]2CCN3CCc2ccccc2)cn1.O=C(O)C(F)(F)F.O=C(O)C(F)(F)F,83.57
17,O=C(c1ccncc1)N1CCC2(COc3ncccc3S(=O)(=O)N2)C1 (stereo not drawn),101.3
18,O=C(CN(Cc1cccs1)c1ccc(F)cc1)NC1CCOCC1,-0.05044
19,COCC(C)(C#N)NC(=O)COc1ccccc1Br (stereo not drawn),-5.931
20,CCN1CCN(C(=O)C(C)N2CCc3cncnc3C2)CC1 (stereo not drawn),4.565
21,CC(C)(C)C(NC(=O)CCCS(C)(=O)=O)c1ccc(F)cc1F (stereo not drawn),6.458
22,Cc1cnn(CCNCc2csc(-c3cccs3)n2)c1,-4.856
23,CCOCC(=O)NCC1(NC(C)c2ccccc2)CCOCC1 (stereo not drawn),-5.882

row,SMILES,Percent Effect [%]
1,CN(CCc1ccncc1)CC1CCCN1c1cccnn1 (stereo not drawn),116.4
2,Cc1cccc(CS(=O)(=O)c2nnc([C@@H](N)Cc3ccccc3)o2)c1.Cl,119.9
3,CN1C(=O)CCc2cc(NC(=O)C3CCCC3)ccc21,-13.79
4,COCCN(Cc1ccc(C)cc1)Cc1c[nH]cn1,-2.598
5,Cc1nnc2n1CC(CNc1cnc3ccccc3n1)CC2 (stereo not drawn),0.6716
6,Fc1cnc(N2CCn3c(CN4CCCC4)nnc3C2)nc1.O=C(O)C(F)(F)F,-4.314
7,Cc1nn(-c2ccccn2)c(C)c1[C@@H]1C=C[C@@H](NC(=O)NC(C)C)C1,4.559
8,Cc1cc(F)ccc1S(=O)(=O)NCC(O)c1cccn1C (stereo not drawn),-4.916
9,O=C(CCc1ccccc1)N1CCC(c2n[nH]c(C3CC3)n2)CC1,-4.114
10,Cc1nc(CN2CCc3cc(C(=O)O)c(N(C)C)nc3CC2)cs1.O=C(O)C(F)(F)F.O=C(O)C(F)(F)F,99.11
11,COc1ccc(Cc2nnc(SC)o2)cc1OC,-1.582
12,CC(NC(=O)c1ccoc1)C(=O)N(C)Cc1ccc(O)cc1 (stereo not drawn),-3.093
13,CN(C)S(=O)(=O)c1ccc(CN2CCCC2c2ccsc2)o1 (stereo not drawn),153.1
14,CCN(CC)C(=O)CCNC(=O)Cc1nc(-c2ccco2)oc1C,11.44
15,Cc1ccc(-c2ncc(CN3CCOC(c4ccco4)C3)s2)o1 (stereo not drawn),2.096
16,CCCn1ccnc1-c1nccn1CCN(C)C,-8.104
17,Cc1ccc(S(=O)(=O)NC(=O)COc2ccc(CC#N)cc2)s1,-2.544
18,COc1cncc(N2CCN(Cc3ccncc3Cl)CC2)n1,-15.95
19,Cc1ccc(CNC(=O)Nc2nnc(C)s2)cn1,3.385
20,Cc1nccc(CNC(=O)N2CCN(Cc3ccccc3)C[C@H]2C)n1,-2.521
21,CC1CN(C(=O)c2sccc2Br)CCO1 (stereo not drawn),5.426
22,CCOCCC(=O)N(C)c1ccc(F)c(Cl)c1,-4.782
23,COCCN(Cc1ccc(C)cc1)Cc1nccn1C,5.615

row,SMILES,Percent Effect [%]
1,Cc1cc2n(n1)CC(CNCc1cnn(-c3ccccc3)c1)CN2 (stereo not drawn),-14.73
2,CC(=O)N1CCO[C@@H]2CN(S(=O)(=O)c3ccc(C)cc3)CC[C@@H]2C1,106.7
3,Cc1cnc(N2CCC3(CCN(Cc4csc(C)n4)C3=O)C2)nc1.O=C(O)C(F)(F)F (stereo not drawn),101.3
4,O=C(O)C(F)(F)F.O=C(O)C(F)(F)F.c1cc2c(cc1CN1C[C@@H]3COC[C@@H](N4CCCC4)[C@@H]3C1)OCO2,5.593
5,CCSCc1ccnc(NC(=O)C2CCCO2)c1 (stereo not drawn),2.987
6,CN(CCCc1nccn1C)c1nccc(N2CCC(O)C2)n1 (stereo not drawn),13.17
7,O=C1CCCN1C1CCN(S(=O)(=O)CCOc2ccc(F)cc2)CC1,0.4633
8,COCC(=O)N1CCc2c(CNS(C)(=O)=O)n[nH]c2C1,5.679
9,Fc1cnc(N2CCOCC3(CCCN(c4nncs4)C3)C2)nc1 (stereo not drawn),-12.3
10,O=C1NC[C@@]2(C(=O)O)CN(Cc3cccc(Oc4ccccc4)c3)C[C@@H]12,-29.67
11,COCCc1noc(-c2cn(CCc3ccccc3)nn2)n1,-16.95
12,CCCNC(=O)N1CCc2ccc(S(=O)(=O)N3CCOCC3)cc2C1,-14.34
13,COc1ccncc1NCc1ccsc1,15.23
14,Cc1ccccc1CS(=O)(=O)c1nnc(C(C)NC(=O)OC(C)(C)C)o1 (stereo not drawn),85.24
15,COc1ccccc1OC(C)CNC(=O)c1cnc[nH]1 (stereo not drawn),110.3
16,Cc1cc(C(=O)N2CCc3[nH]cnc3C2C(=O)O)c(-c2ccccc2)o1 (stereo not drawn),-20.72
17,Cc1cc(CN2Cc3ccccc3CC2c2nnc(C)o2)on1 (stereo not drawn),1.784
18,CN1CCCC(c2nccnc2-c2cccc(Cl)c2)C1 (stereo not drawn),117.7
19,CC(C)(O)CCc1cccc(C(=O)NCC2COCCO2)c1 (stereo not drawn),5.622
20,COc1ccccc1CN(Cc1cccs1)S(=O)(=O)N(C)C(C)C,-8.287
21,CCC(NC(=O)NCc1nncn1CC)c1ccc(OC)cc1 (stereo not drawn),-10.18
22,CC(C)c1cc(C2CCCN2C(=O)CN2C(=O)CCNC2=O)no1 (stereo not drawn),96.7
